For 4 molecules, composite z-score and z-score results are on record in PubChem BioAssay.

In experiment [1] the test system is Wnt5a (protein binding on small-molecule microarray). The experiment is described as follows: small molecules binding Wnt5a protein – biophysical, small-molecule microarray, 635/667 nm fluorescence, primary screen (AID 1142).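 Further: fluorescence read at 667 nm with signal to noise per printed feature.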 Particulars: 635 nm fluorescence, higher = more signal.
The nature of experiment [2]: ATP-based viability of Huh7 replicon cells – cell-based, CellTiter-Glo luminescence, basal, 48 h, cytotoxicity control for HCV replication inhibitor project, primary screen (AID 1143).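 Further: Huh7 hepatoma cells carrying a hepatitis C replication reporter with no stimulus; test concentration not given here.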 Particulars: higher = more signal, called active from +8 up or from −8 down. A general note: Replicon systems follow genome replication, usually without infectious particles.
Experiment [3] is described as follows: Pseudomonas biofilm growth suppression – PAO1 strain, BacTiter-Glo luminescence, LB-PBS, primary screen (AID 1144). Particulars: P. aeruginosa PAO1 biofilm, 12 h, higher = more signal.
Experiment [4] is described as follows: basal CRE-LacZ reporter activity in PC12 – cell-based, unstimulated, primary screen (AID 1145). The note with it: no forskolin, luminescence, 4.5 h, higher = more signal, called active from +8 up or from −8 down.
Experiment [5] is described as follows: forskolin-driven CRE-LacZ activity in PC12 – cell-based, CRE-LacZ reporter, forskolin-stimulated, primary screen (AID 1146).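 Further: PC12 cells with 6xCRE LacZ reporter stimulated by forskolin 10 µM; beta-galactosidase reporter signal reflecting CREB driven transcription.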 The note with it: luminescence, 4.5 h, higher = more signal, called active from +8 up or from −8 down.
The target in experiment [6] is Streptavidin (Streptomyces avidinii) (UniProt P22629). The experiment can be described thus: compounds binding control protein streptavidin – biophysical, small-molecule microarray, 635/667 nm fluorescence, artefact control for SMM compound annotation, primary screen (AID 1147).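 Further: signal reflects streptavidin binding to arrayed compounds as a control protein.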 The note with it: higher = more signal.
Chain of Streptavidin (Streptomyces avidinii) (P22629 whole entry, looked up): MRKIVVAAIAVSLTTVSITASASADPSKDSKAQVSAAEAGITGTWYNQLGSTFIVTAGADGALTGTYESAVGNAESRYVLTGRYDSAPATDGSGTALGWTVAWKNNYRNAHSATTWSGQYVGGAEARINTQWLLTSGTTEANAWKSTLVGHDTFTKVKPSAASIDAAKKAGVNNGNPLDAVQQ
The nature of experiment [7]: probe aInhba binding on compound microarray – biochemical, small-molecule microarray, 635/667 nm fluorescence, primary screen (AID 1148).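 Further: score merges 667nm spot fluorescence with signal-to-noise for antibody binding to printed compounds.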 Particulars: higher = more signal.
In experiment [8] the target is Torsin-1A (Homo sapiens) (UniProt O14656). The experiment is described as follows: TOR1A wild-type binding on microarray – cell lysate, small-molecule microarray, lysate, 635/667 nm, primary screen (AID 1149). Particulars: COS7 hTOR1A-WT lysate, 635 nm fluorescence, higher = more signal.
Chain of Torsin-1A (Homo sapiens) (O14656 whole entry, looked up): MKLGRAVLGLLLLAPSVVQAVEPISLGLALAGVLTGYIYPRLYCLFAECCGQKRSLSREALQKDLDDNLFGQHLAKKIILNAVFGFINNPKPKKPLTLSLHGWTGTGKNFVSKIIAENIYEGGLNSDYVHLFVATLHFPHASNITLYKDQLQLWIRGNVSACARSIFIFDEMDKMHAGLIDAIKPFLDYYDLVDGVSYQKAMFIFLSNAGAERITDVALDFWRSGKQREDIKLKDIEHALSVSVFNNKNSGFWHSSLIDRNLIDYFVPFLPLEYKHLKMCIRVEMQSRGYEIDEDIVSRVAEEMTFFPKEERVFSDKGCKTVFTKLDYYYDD
Experiment [9] has the same target. The experiment can be described thus: torsin A mutant lysate binding on microarrays – cell lysate, small-molecule microarray, COS7 lysate, 635/667 nm fluorescence, primary screen (AID 1150).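 Further: score pools 667 nm emission and signal to noise measuring lysate protein binding.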 The note with it: COS7 hTOR1A mutant lysate, 635 nm fluorescence, higher = more signal.
Experiment [10] has as its system Sonic hedgehog protein (Shh). The experiment can be described thus: Sonic hedgehog microarray binding compounds – biochemical, small-molecule microarray, 635/667 nm fluorescence, primary screen (AID 1151).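 Further: Shh protein binding to compounds spotted on small-molecule microarray slides; score combines spot fluorescence intensity with signal-to-noise across triplicate slides.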 Particulars: 635 nm fluorescence, higher = more signal.
The nature of experiment [11]: optical density shifts of acrAB sulA E. coli – strain DRC41, OD650, 48 h, E. coli filamentation inducer project, primary screen (AID 1152).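 Further: E. coli MC1000 strain DRC41 lacking acrAB efflux pump and sulA.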 Particulars: higher = more signal, called active from +8 up or from −8 down.
Experiment [12] in a line: probe aLefty1 binding on compound microarray – biochemical, small-molecule microarray, 635/667 nm fluorescence, primary screen (AID 1153).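 Further: score merges spot fluorescence with signal-to-noise ratio from the scanned slide images.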 Particulars: higher = more signal.
Experiment [13] can be described thus: plasmodial surface anion channel blockers, osmotic lysis – cell-based, P. falciparum Indochina, OD700, 1 h, primary screen (AID 1154). Particulars: P. falciparum Indochina infected RBC osmotic lysis, higher = more signal, called active from +8 up or from −8 down.
Experiment [14] in a line: plasmodial surface anion channel blockers, osmotic lysis – cell-based, P. falciparum Indochina, OD700, 2 h, primary screen (AID 1155).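 Further: lysis reports solute entry through the parasite surface anion channel PSAC.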 Particulars: P. falciparum Indochina infected erythrocytes, higher = more signal, called active from +8 up or from −8 down.
Experiment [15] is described as follows: changes in parasitized red cell lysis, either direction – P. falciparum Indochina, OD700, 3 h, PSAC antagonist project, primary screen (AID 1156). The note with it: P. falciparum-infected erythrocytes, osmotic lysis, higher = more signal, called active from +8 up or from −8 down.
Experiment [16] is described as follows: plasmodial surface anion channel blockers, osmotic lysis – cell-based, P. falciparum Indochina, OD700, 18 h, primary screen (AID 1157). The note with it: P. falciparum Indochina infected erythrocytes, osmotic lysis OD700, 18 h; higher = more signal, called active from +8 up or from −8 down.
Experiment [17] is described as follows: S6 kinase pathway phospho-S6 level changes – cell-based, A549, cytoblot, luminescence, serum-stimulated, primary screen (AID 1158).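 Further: serum-stimulated A549 lung adenocarcinoma cells; signal is phosphorylated S6 detected by cytoblot immunostaining with HRP secondary.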 The note with it: 5 h, higher = more signal.
Experiment [18] concerns the target NADPH oxidase 2 (Homo sapiens) (UniProt P04839). The experiment is described as follows: compounds shifting NOX2 Amplex Red fluorescence – cell-based, HEK293-NOX2, PMA-stimulated, NOX inhibitor project, primary screen (AID 1159). Further: test concentration not given here. The note with it: 45 min, higher = more signal, called active from +8 up or from −8 down.
Experiment [19] concerns the target NADPH oxidase 4 (Homo sapiens) (UniProt Q9NPH5). The experiment is described as follows: compounds shifting NOX4 Amplex Red fluorescence – cell-based, HEK293-NOX4, tetracycline-induced, NOX inhibitor project, primary screen (AID 1160). The note with it: HEK293-NOX4, Amplex Red H2O2 fluorescence, 45 min; higher = more signal, called active from +8 up or from −8 down.

Experiment [20] concerns the target NADPH oxidase 5 (Homo sapiens) (UniProt Q96PH1). The experiment can be described thus: compounds shifting NOX5 Amplex Red fluorescence – cell-based, HEK293-NOX5, NOX inhibitor project, primary screen (AID 1161). The note with it: HEK293-NOX5, ionomycin, 45 min, higher = more signal.

Calls of active or inactive are those of the source. Unless noted, how the calls were made is not given here.

Chain of NADPH oxidase 4 (Homo sapiens) (Q9NPH5 whole entry, looked up): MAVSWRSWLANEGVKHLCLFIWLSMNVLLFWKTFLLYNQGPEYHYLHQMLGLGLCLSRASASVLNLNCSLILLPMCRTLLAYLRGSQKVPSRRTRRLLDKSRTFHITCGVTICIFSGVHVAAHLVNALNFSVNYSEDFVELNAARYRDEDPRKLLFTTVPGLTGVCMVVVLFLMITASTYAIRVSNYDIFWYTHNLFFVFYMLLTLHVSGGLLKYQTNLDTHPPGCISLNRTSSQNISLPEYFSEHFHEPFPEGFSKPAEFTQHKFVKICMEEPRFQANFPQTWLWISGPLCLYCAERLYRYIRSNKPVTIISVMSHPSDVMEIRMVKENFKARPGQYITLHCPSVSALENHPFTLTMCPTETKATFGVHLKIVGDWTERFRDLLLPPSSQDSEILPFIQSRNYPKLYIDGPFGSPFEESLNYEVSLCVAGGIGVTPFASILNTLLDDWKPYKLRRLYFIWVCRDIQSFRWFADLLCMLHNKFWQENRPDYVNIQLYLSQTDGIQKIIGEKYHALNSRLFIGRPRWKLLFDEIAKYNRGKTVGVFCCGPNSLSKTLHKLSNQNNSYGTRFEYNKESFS
Chain of NADPH oxidase 5 (Homo sapiens) (Q96PH1 whole entry, looked up): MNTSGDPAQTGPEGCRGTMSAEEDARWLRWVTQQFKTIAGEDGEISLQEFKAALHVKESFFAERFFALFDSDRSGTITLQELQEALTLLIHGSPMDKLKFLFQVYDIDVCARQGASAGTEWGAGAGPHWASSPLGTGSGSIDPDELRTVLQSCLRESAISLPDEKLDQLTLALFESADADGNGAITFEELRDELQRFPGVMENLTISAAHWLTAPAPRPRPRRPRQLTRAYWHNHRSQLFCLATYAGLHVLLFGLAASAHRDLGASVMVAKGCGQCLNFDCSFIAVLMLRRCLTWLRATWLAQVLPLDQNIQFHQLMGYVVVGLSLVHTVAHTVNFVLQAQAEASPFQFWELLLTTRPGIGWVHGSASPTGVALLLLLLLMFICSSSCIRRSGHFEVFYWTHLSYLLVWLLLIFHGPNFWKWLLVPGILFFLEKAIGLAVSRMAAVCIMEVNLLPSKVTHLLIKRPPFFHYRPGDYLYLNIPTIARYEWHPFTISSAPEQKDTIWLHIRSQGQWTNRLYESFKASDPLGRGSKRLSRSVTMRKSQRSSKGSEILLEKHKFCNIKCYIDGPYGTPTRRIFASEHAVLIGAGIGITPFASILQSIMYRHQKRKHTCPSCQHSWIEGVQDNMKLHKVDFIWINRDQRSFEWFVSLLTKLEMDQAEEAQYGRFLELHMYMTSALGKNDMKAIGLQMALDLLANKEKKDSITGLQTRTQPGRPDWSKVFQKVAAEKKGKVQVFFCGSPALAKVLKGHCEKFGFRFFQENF
Chain of NADPH oxidase 2 (Homo sapiens) (P04839 whole entry, looked up): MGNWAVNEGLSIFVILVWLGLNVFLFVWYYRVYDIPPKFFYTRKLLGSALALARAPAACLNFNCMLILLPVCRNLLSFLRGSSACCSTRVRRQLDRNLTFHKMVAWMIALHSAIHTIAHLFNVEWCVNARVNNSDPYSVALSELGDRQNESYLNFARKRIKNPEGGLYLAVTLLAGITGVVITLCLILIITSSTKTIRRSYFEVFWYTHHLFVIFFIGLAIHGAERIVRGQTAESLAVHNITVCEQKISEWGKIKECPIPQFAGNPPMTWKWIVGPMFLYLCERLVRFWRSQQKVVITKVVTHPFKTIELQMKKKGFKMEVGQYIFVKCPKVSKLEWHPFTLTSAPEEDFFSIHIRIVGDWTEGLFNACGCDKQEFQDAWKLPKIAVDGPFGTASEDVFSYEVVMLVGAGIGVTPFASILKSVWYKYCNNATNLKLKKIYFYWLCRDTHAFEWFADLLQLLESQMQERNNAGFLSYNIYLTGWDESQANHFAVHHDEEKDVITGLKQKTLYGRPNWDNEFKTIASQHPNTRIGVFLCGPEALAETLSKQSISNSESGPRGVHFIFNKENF

For `C=CCC(OC(C)=O)[C@@H]1[C@@H](N(Cc2cccc3ccccc23)C(=O)Cc2ccc(F)cc2)c2cc(OCCCO)ccc2N1C(=O)Cc1ccc2ccccc2c1` (stereo not given in full), the composite z-score in [1] was -0.0893; in experiment [6], -0.11; in experiment [7], -0.101; with Torsin-1A (Homo sapiens) [8] it was -0.52; with Torsin-1A (Homo sapiens) [9], 0.169; in [10] it was 0.332. For the same molecule, the composite z-score in [12] is -0.0162. Besides, the z-score in experiment [2] was -0.288 (inactive); in experiment [3], -0.688 (inactive); in experiment [4], -0.36 (inactive); in experiment [5], 1.17 (inactive); in experiment [11], 0.576 (inactive); in experiment [13] it was 1.71 (inactive). Besides, the z-score in [14] was 0.605 (inactive); in experiment [15], -0.0952 (inactive); in experiment [16], 0.434 (inactive); in experiment [17], 0.163; in [18], -0.606 (inactive); in [19], 0.626 (inactive). The z-score in [20] was 0.765.

On to `COc1ccc(-c2cc3c(c(-c4ccccc4)n2)[Si](C(C)C)(C(C)C)O[C@H]3c2ccccc2)cn1`, for which the composite z-score in experiment [1] is 0.436; in experiment [6], -0.207; in [7], -0.0403; with Torsin-1A (Homo sapiens) [8], 0.363; with Torsin-1A (Homo sapiens) [9], -0.0308; in experiment [10], 0.82. Also, the composite z-score in experiment [12] was -0.147. Further, the z-score in experiment [2] was 0.0834 (inactive); in experiment [3], 0.0798 (inactive); in experiment [4], 0.0035 (inactive); in experiment [5], 0.411 (inactive); in experiment [11] it was -1.27 (inactive); in experiment [13], 1.71 (inactive). The z-score in experiment [14] was 0.489 (inactive); in experiment [15], -0.479 (inactive); in experiment [16] it was -0.183 (inactive); in [17] it was -0.442; in experiment [18], 0.601 (inactive); in [19], 0.451 (inactive). Also, the z-score in experiment [20] turned out to be 0.929.

For the molecule `C[C@]1(C(=O)NCCN2CCOCC2)c2ccccc2C(=O)N(Cc2ccccc2)[C@H]1c1ccc(CO)cc1`, the composite z-score is -0.21 in [1]; -0.833 in [6]; -0.0405 in experiment [7]; 0.403 with Torsin-1A (Homo sapiens) [8]; 0.915 with Torsin-1A (Homo sapiens) [9]; -0.928 in experiment [10]. The composite z-score in experiment [12] is -0.0969. Also, the z-score in [2] was -1.82 (inactive); in experiment [3], -2.31 (inactive); in experiment [4] it was -0.412 (inactive); in experiment [5], -0.0192 (inactive); in experiment [11], 0.402 (inactive); in experiment [13], 5.59 (inactive). Besides, the z-score in experiment [14] was 0.516 (inactive); in [15], 1.88 (inactive); in experiment [16] it was 0.719 (inactive); in experiment [17], 0.282; in experiment [18], 0.346 (inactive); in [19], -1.61 (inactive). In addition, the z-score in experiment [20] was -2.77.

On to `C=C[C@H](OC)[C@@H](OC(=O)Nc1ccc(SC)cc1)c1ccc(O)c(F)c1`, for which the composite z-score in experiment [1] was 0.418; in experiment [6], -0.174; in [7] it was -0.0695; in the experiment with Torsin-1A (Homo sapiens) [8], 0.373; with Torsin-1A (Homo sapiens) [9], 0.23; in experiment [10], 1.6. The composite z-score in experiment [12] came to 0.0043. Besides, the z-score in experiment [2] was -0.731 (inactive); in experiment [3], -0.782 (inactive); in experiment [4], 5.83 (inactive); in experiment [5], -0.362 (inactive); in experiment [11], 0.738 (inactive); in experiment [13], 25.5 (active). Also, the z-score in [14] was 8.06 (active); in [15], 1.83 (inactive); in [16], -0.016 (inactive); in [17], 0.461; in experiment [18] it was -2.96 (inactive); in experiment [19] it was -1.66 (inactive). In addition, the z-score in experiment [20] is -1.06.
